Values joined by “and” are separate entries in the source; they are usually repeats but may differ in a detail not shown here. Identical values can stand only once. Unmarked numbers belong to inactive results. Results filed as inconclusive are left out. Active and inactive are the calls of the source. Unless noted, the call rests on the fitted dose curve; in most records, active means well fitted curve in the direction sought with a large enough effect; inconclusive means small, poorly fitted or top-dose-only effect, or another doubt; inactive means no such curve, though single readings can be large; an effect the other way counts as inactive or inconclusive.

Test [1] is described as follows: qHTS to identify inhibitors of the type 1 interferon - major histocompatibility complex class I in skeletal muscle: primary screen against the NCATS LOPAC collection (AID 1347405).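 Further: lytic HiBiT luminescence reporting HLA-B protein level.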 The method in brief: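 Luminescence from HiBiT fused to endogenous HLA-B in CRISPR-engineered human myoblasts served as the read-out. Cells received 4.0 ng/ml IFN-beta plus compound (seven concentrations, 1:4.3 steps, highest 46 uM final) for 24 hrs before lytic detection.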
(qHTS replaces the single test concentration by a dilution series.)

Test [2] in a line: qHTS to identify inhibitors of the type 1 interferon - major histocompatibility complex class I in skeletal muscle: primary screen against the NCATS Pharmaceutical Collection (AID 1347407).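 Further: luminescence of HiBiT knocked into endogenous HLA-B as interferon-induced MHC class I level.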 The method in brief:
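Cells were seeded with 4 ng/ml IFN-beta, incubated 1 h, then dosed with compounds over eight 1:5 steps up to 46 uM final. After 24 h at 37 C, HiBiT lytic reagent was added and luminescence read after 10 min lysis in the dark.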

A short description of test [3]: qHTS for inhibitors of adenylyl cyclases using a fission yeast platform: a pilot screen against the NCATS LOPAC library (AID 1347410). The method in brief:
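Growth medium went into the plates first, then compounds were pinned (final up to 57 µM), then CHP2027 yeast were added. Plates were incubated overnight (18 h) at 30C in the dark, and GFP was measured by laser scanning cytometry.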

Test [4] concerns the target Protein phosphatase 1D (Homo sapiens) (UniProt O15297). In words: RapidFire Mass Spectrometry qHTS Assay for Modulators of WT P53-Induced Phosphatase 1 (WIP1) (AID 1347424).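 Further: amount of dephosphorylated VEPPL-S-QETFS peptide product formed by WIP1; series mostly up to about 63 µM.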 The method in brief: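 WIP1 (10 nM final) was preincubated 1 h at room temperature with compounds in Tris-HCl pH 7.5, 30 mM MgCl2, TCEP, EGTA, BSA; 2 uM VEPPL-pS-QETFS phosphopeptide was added for 5 min, quenched with formic acid, and dephosphorylated product quantified by RapidFire MS.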

The target is the same in test [5]. In words: Rhodamine-PBP qHTS Assay for Modulators of WT P53-Induced Phosphatase 1 (WIP1) (AID 1347425). The method in brief:
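The read-out is the change in Rhodamine-PBP fluorescence (f1 - f0, ex 525/em 598 nm) as Pi is released, read each minute for 11 min. Final reaction: 5 nM WIP1, 10 uM phosphopeptide VEPPL-pS-QETFS, 10 uM Rh-PBP, 50 mM Tris-HCl pH 7.5, 30 mM MgCl2. Compound was preincubated with enzyme for 1 hour at room temperature.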

A short description of test [6]: Primary qHTS for inhibitors of La Crosse Virus (LACV) - induced cell death in SH-SY5Y cells (AID 1508616).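 Further: top concentration of the series differs between compounds; higher means more rescue of cells from virus-induced death.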 The method in brief: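 Protection against LACV-induced cell death is scored in SH-SY5Y cells exposed to compounds and virus (0.01 MOI) for 6 days. Data normalized to virus-infected DMSO wells and virus-free DMSO wells.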
Test [7] concerns the target Calcium and integrin-binding protein 1 (Homo sapiens) (UniProt Q99828). Put plainly: Validation qHTS for Identification of Calcium Integrin Binding protein 1 (CIB1) Competitor (AID 1508618). The method in brief: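 CIB1-GST (1 uM final) incubated 15 min at room temperature with compounds (up to 114 uM), then FITC-labelled alphaIIb peptide (100 nM) added. FP read (Ex 480/Em 540) after 15 min, pH 7.4 buffer containing 5 mM CaCl2.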

The target is the same in test [8]. Put plainly: Primary qHTS for Identification of Calcium Integrin Binding Protein 1 (CIB1) Competitor (AID 1508620).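 Further: GST tagged CIB1 binding a fluorescein labelled alphaIIb integrin peptide tracer; top concentration of the series differs between compounds.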 The method in brief: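 Fluorescence polarization competition: CIB1-GST (1 uM final) preincubated with compound 15 min at room temperature, then FITC-labeled alphaIIb peptide (100 nM final) added for another 15 min. Polarization read at Ex 480/Em 540.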

Test [9] can be described thus: Primary qHTS for small molecule stabilizers of the endoplasmic reticulum resident proteome: Secreted ER Calcium Modulated Protein (SERCaMP) assay (AID 1508630). The method in brief: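 GLuc-SERCaMP-expressing SH-SY5Y cells, pretreated 16 h with compound, are challenged with thapsigargin to empty ER calcium stores; after 4 h, coelenterazine is added directly to the medium and luminescence is imaged.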

In test [10] the target is Cytochrome P450 2D6 (Homo sapiens) (UniProt P10635). Put plainly: Cytochrome P450 family 2 subfamily D member 6 (CYP2D6) small molecule antagonists: luciferase biochemical (cell-free) qHTS assay (AID 1645840; active means well fitted curve in the direction sought with a large enough effect in the repeat runs; an effect the other way counts as inactive or inconclusive; further: nearly all actives have a fitted effect of over 55% in size; further: potency means the concentration at half of the fitted maximal effect). The method in brief:
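P450-Glo luminescent screen: recombinant CYP2D6 enzyme–proluciferin substrate mix preincubated with compound 10 min at room temperature, then NADPH regeneration added for 1 h at room temperature. Detection reagent added for 20 min; luciferin light read as relative luminescence units.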

Test [11] deals with Cytochrome P450 2C9 (Homo sapiens) (UniProt P11712). In words: Cytochrome P450 family 2 subfamily C member 9 (CYP2C9) small molecule antagonists: luciferase biochemical (cell-free) qHTS assay (AID 1645842; active means well fitted curve in the direction sought with a large enough effect in the repeat runs; an effect the other way counts as inactive or inconclusive; further: series mostly up to about 57 µM; nearly all actives have a fitted effect of over 55% in size). The method in brief:
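Luminescence, after 20 min with luciferin detection reagent, reflected CYP2C9 turnover during a 1 h NADPH-driven reaction at 37C. Enzyme-substrate mix contained 0.4% bovine serum albumin and was preincubated with compound 10 min at room temperature.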

Test [12] deals with Papain (Carica papaya) (UniProt P00784). In words: Primary qHTS assay for inhibitors of the protease papain (AID 1645873).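 Further: papain turnover of Z-FR-AMC read as the AMC fluorescence gain over 10 min; series mostly up to about 50 µM.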
Test [13] in a line: Primary qHTS for inhibitors of nuclear receptor binding SET domain protein 2 (NSD2) in an isogenic RCH-ACV NSD2 p.E1099K mutant (9B) (AID 1645876). Further: nearly all actives have a fitted effect of over 70% in size.
The target in test [14] is Single-stranded DNA cytosine deaminase (Homo sapiens) (UniProt Q9GZX7). In words: Validation qHTS assay for inhibitors of Activation Induced Cytidine Deaminase (AID): AID signal (AID 1347429). The method in brief: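 Fluorescence at 540 nm excitation and 590 nm emission reports ssDNA cytosine deamination by AID, with UDG in the same well. Compound-treated reactions ran 4 hr at room temperature with DJC20/DJC23 substrate, followed by 30 min NaOH treatment.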

Test [15] can be described thus: A High-Content qHTS Against Drug Library for the Identification of Small Molecules that Inhibit DYT1 Early Onset Primary Dystonia-Associated Cell Pathology (AID 1645839; calls by dose curve; further: series mostly up to about 46 µM). The method in brief: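 Readout: %pathology, the punctate EGFP-TorsinA distribution from imaging, as the primary channel and cell count as the toxicity counterscreen. HEK293 Flp-In cells expressing delE TorsinA were induced with tetracycline and treated with compound for 48 h.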

Test [16] in a line: Validation qHTS assay for inhibitors of Activation Induced Cytidine Deaminase (AID): UDG Counterscreen signal (AID 1347427). The method in brief: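 Counterscreen read of UDG activity (2 U/mL, 4/3x) in the FRET deamination format with AID (1 uM, 4/3x), DJC20/DJC23 substrates (250 nM, 4x), 4 h at room temperature. NaOH stop, fluorescence at 560 ex/665 em.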
Test [17] addresses Cytochrome P450 3A4 (Homo sapiens) (UniProt P08684). In words: Cytochrome P450 family 3 subfamily A member 4 (CYP3A4) small molecule antagonists: luciferase qHTS assay (AID 1645841; active means well fitted curve in the direction sought with a large enough effect in the repeat runs; an effect the other way counts as inactive or inconclusive; further: nearly all actives have a fitted effect of over 45% in size). The method in brief:
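P450-Glo CYP3A4 enzyme with proluciferin substrate was preincubated with DMSO-dissolved compounds for 10 min at room temperature. NADPH regeneration solution started a 1 h reaction. Detection reagent stopped it, and luminescence was read after 20 min.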

Cytochrome P450 2C9 (Homo sapiens), sequence (P11712 whole entry, looked up): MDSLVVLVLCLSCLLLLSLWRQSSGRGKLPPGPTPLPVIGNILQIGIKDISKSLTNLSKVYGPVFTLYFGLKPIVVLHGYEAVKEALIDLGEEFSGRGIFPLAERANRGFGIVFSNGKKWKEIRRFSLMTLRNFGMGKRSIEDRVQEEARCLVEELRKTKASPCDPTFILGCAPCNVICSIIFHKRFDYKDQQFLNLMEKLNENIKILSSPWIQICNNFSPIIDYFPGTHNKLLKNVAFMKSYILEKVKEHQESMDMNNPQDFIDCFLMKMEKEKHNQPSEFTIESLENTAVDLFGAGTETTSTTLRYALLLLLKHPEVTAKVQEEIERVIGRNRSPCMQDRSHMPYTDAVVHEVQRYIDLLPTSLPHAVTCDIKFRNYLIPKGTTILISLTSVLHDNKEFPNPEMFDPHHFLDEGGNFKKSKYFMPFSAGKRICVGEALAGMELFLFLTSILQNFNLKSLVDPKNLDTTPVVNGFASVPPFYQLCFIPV
Papain (Carica papaya), sequence (P00784 whole entry, looked up, the tested form may be a part): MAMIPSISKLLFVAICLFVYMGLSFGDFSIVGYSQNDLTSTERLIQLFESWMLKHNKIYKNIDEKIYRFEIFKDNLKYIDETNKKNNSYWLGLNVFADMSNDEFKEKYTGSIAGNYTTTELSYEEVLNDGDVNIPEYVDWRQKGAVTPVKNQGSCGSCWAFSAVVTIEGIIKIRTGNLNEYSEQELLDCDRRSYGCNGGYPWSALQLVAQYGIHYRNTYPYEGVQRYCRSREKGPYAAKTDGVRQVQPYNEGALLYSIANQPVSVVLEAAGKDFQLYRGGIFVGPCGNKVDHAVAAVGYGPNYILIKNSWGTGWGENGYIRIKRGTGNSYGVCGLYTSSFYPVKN
Single-stranded DNA cytosine deaminase (Homo sapiens), sequence (Q9GZX7 whole entry, looked up): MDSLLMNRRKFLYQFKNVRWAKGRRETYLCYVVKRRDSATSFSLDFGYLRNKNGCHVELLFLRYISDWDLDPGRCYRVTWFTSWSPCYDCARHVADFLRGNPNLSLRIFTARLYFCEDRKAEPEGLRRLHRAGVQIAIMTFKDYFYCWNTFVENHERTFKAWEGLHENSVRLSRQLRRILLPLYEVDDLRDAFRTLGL
Calcium and integrin-binding protein 1 (Homo sapiens), sequence (Q99828 whole entry, looked up): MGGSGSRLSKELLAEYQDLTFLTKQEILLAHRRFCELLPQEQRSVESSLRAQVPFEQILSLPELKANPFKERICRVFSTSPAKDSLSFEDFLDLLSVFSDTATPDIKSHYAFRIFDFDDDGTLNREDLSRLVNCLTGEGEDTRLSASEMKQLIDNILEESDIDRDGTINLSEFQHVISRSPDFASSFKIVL
Protein phosphatase 1D (Homo sapiens), sequence (O15297 whole entry, looked up): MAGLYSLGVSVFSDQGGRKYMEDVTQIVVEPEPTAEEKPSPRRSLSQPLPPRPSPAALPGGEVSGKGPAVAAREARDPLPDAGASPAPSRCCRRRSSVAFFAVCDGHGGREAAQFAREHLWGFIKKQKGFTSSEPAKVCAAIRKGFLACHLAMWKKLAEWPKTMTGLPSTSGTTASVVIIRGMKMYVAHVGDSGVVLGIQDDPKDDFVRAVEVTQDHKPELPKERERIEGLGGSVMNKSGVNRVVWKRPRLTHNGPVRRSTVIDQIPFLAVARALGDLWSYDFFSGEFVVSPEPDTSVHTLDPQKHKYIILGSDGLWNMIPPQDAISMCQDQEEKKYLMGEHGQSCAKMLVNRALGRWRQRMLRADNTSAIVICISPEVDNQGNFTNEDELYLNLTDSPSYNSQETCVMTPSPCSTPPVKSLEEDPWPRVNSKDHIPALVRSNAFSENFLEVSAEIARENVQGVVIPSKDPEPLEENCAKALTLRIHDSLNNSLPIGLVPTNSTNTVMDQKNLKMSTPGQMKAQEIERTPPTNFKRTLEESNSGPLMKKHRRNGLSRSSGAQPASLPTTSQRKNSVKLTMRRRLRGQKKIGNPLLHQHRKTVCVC
Cytochrome P450 2D6 (Homo sapiens), sequence (P10635 whole entry, looked up): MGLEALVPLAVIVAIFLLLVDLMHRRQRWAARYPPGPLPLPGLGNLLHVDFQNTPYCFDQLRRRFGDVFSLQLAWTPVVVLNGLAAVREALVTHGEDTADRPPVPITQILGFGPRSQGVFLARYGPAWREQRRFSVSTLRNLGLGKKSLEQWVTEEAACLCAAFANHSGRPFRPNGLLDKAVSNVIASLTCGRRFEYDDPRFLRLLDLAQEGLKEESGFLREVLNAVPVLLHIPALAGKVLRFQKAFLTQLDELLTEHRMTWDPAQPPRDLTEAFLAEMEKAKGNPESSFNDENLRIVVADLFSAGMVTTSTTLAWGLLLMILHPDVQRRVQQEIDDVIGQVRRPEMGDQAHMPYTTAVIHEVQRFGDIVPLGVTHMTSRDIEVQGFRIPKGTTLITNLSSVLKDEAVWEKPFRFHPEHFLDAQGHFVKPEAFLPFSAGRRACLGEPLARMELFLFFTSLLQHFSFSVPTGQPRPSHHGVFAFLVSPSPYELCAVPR
Cytochrome P450 3A4 (Homo sapiens), sequence (P08684 whole entry, looked up): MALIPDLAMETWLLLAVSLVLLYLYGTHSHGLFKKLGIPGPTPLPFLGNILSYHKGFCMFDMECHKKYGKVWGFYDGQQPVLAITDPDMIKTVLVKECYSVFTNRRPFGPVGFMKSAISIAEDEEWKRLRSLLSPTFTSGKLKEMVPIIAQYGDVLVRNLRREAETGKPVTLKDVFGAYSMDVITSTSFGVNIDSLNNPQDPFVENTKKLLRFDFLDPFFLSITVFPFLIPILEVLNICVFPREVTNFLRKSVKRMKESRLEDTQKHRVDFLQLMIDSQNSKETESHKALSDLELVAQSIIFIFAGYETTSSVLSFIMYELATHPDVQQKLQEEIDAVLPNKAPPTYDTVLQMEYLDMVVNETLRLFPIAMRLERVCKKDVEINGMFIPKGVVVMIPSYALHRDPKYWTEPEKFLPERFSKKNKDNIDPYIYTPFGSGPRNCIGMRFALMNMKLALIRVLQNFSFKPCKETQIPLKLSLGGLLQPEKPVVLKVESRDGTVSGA

With `COc1ccc(CN(CCN(C)C)c2ccccn2)cc1`, the Potency result in test [1], in test [2], in test [4], in test [6], in test [8] and in test [9] was “inactive” each time. For the same molecule, the Potency entry in test [11], in test [12] and in test [13] was “inactive” throughout. Besides, the outcome in test [3], in test [5] and in test [7] was inactive. Also, the Potency in test [10] was 195 nM (active) and 213 nM (active).

In the case of `CCc1c(C)[nH]c2c1C(=O)C(CN1CCOCC1)CC2` (configuration not stated), the Potency result in test [1], in test [2], in test [4], in test [14], in test [6] and in test [8] was “inactive” throughout. Moreover, the Potency entry in test [9], in [15] and in test [12] was “inactive” in each case. For the same molecule, the call in test [3], in [5] and in test [7] was inactive.

With `CN1C(=O)CC[C@H]1c1cccnc1`, the Potency entry in test [1], in test [2], in [14], in [6], in [8] and in test [9] was “inactive” each time. Also, the Potency entry in [15], in [10], in [11], in test [12] and in test [13] was “inactive” each time. Further, the result in test [3], in test [5], in test [16] and in test [7] was inactive.

Regarding `C[N+](C)(C)CCOC(=O)CCC(=O)OCC[N+](C)(C)C`, the Potency entry in test [1], in test [2], in test [14], in test [6], in [8] and in test [9] was “inactive” each time. In addition, the Potency result in [15], in test [10], in test [11], in [12] and in [13] was “inactive” throughout. Further, the molecule was classed as inactive in [3], in test [5], in test [16] and in test [7].

On to `CC(C(=O)O)c1ccc(CC2CCCC2=O)cc1` (configuration not stated), for which the Potency entry in [1], in test [2], in test [4], in [14], in [6] and in [8] was “inactive” in each case. The Potency entry in [9], in [15], in test [10], in [11], in test [12] and in [13] was “inactive” in each case. For the same molecule, the molecule was called inactive in test [3], in test [5], in test [7] and in test [17].

Regarding `O=C1CC2(CCCC2)CC(=O)N1CCCCN1CCN(c2ncccn2)CC1`, the Potency entry in test [1], in test [2], in test [14], in [6], in [8] and in test [9] was “inactive” in each case. Besides, the Potency result in [15], in test [11], in [12] and in [13] was “inactive” throughout. Further, the outcome in test [3], in test [5], in test [16] and in test [7] was inactive. Moreover, the Potency in test [10] was 17.4 µM (active) and 13.5 µM (active).

On to `CO[C@@]1(NC(=O)CSCC#N)C(=O)N2C(C(=O)O)=C(CSc3nnnn3C)CS[C@@H]21`, for which the Potency result in test [1], in test [2], in [4], in test [14], in test [6] and in test [9] was “inactive” throughout. Besides, the Potency entry in test [15], in test [10], in test [11] and in [13] was “inactive” in each case. Besides, the molecule was classed as inactive in test [3], in test [5], in test [16] and in test [7].

On to `CN(C)CC/C=C1\c2ccccc2COc2ccccc21`, for which the Potency entry in [1], in [2], in test [4], in [14], in test [6] and in test [8] was “inactive” in each case. The Potency entry in test [11] and in test [12] was “inactive” throughout. The molecule was classed as inactive in [3], in test [5] and in test [7]. Moreover, in [10], the Potency was 1.95 µM (active).

Source of the values: PubChem BioAssay (NCATS).
